Compound activity as filed in PubChem.
This is a sample that favours compounds with a hit; in the whole collection about 1.3% have one here.
MOR-DOR ag = agonists of OPRM1-OPRD1 heterodimerization, primary screen, cell-based, luminescence. Mu-type opioid receptor (Homo sapiens) + Delta-type opioid receptor (Homo sapiens), …. hit rate 0.3% among 340,000. activation, % at 9.3 µM. cells; in the data active means activation above about 18%;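 further: 0% = vehicle-treated cells and 100% = reference agonist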
MOR-DOR inv ag = inverse agonists of MOR-DOR heterodimerization, primary screen, cell-based, luminescence; Mu-type opioid receptor (Homo sapiens) + Delta-type opioid receptor (Homo sapiens), …; cell-based MOR-DOR heterodimer luminescence, inverse agonism; inhibition, % at 9.3 µM; hit rate 0.21% among 340,000; in the data active means inhibition above about 22%, passing the limit was not always enough;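 further: 0% = cells with DMSO and 100% = wells without cells with DMSO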
HTR5A inv ag = HTR5A inverse agonists in luminescence cell assay, primary screen, counter-screen for OPRM1-OPRD1 heterodimer inverse agonist project, full-deck HTS. 5-hydroxytryptamine receptor 5A (Homo sapiens), P47898. HTR5A cell line, inverse agonism. hit rate 0.083% among 340,000. inhibition, % at 9.3 µM. AID 504634, 2011; in the data active means inhibition mostly above about 23%, no sharp cut-off; inactive means mostly below about 18%;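 further: 0% = cells with DMSO and 100% = no-cell wells with DMSO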
Target sequence (P47898 whole entry, looked up): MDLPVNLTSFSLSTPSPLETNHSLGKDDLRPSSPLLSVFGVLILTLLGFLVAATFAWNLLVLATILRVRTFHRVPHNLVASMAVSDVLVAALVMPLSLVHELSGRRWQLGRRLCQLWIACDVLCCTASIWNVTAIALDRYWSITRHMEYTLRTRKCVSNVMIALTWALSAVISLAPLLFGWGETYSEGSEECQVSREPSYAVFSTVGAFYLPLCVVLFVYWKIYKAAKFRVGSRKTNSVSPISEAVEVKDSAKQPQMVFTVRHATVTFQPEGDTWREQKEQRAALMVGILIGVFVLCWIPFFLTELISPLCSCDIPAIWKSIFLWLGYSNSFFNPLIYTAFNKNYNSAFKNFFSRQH
HTR5A ag = HTR5A agonists in luminescence cell assay, primary screen, counter-screen for OPRM1-OPRD1 heterodimer agonist project, full-deck HTS; hit rate 0.61% among 340,000; AID 504692, 2011; cell-based; activation, % at 9.3 µM; 5-hydroxytryptamine receptor 5A (Homo sapiens), P47898; in the data active means activation mostly above about 9.5%, no sharp cut-off; inactive means mostly below about 7.6%;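 further: 0% = cells with vehicle only and 100% = reference agonist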
Yeast superoxide = reduction of superoxide in aged yeast, primary screen, HTS. hit rate 0.18% among 330,000. AID 2690, 2010. S. cerevisiae aged cells, superoxide DHE fluorescence; stronger effect = lower value. superoxide response (% of plate mean), % at 10 µM;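 active means superoxide response under a set limit, about three screen SD below normal, cut at about 65% in these data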;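 further: yeast aged for seven days with compound at 30 °C before DHE staining; 100% = average MFI of all compound-treated wells on the plate with controls excluded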
PvdQ inh = P. aeruginosa PvdQ acylase inhibitors, primary screen, biochemical, fluorescence, plate reader and imaging, single point | PvdQ acylase [Pseudomonas aeruginosa LESB58] | purified PvdQ acylase | inhibition, % at 10 µM | hit rate 0.063% among 340,000; in the data active means inhibition above about 30%, passing the limit was not always enough;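 further: 0% = vehicle neutral wells and 100% = reference inhibitor wells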
CR mimetic CP = superoxide lowering in aged yeast cells, confirmation, cherry picked compounds | shares compounds with Yeast superoxide | S. cerevisiae aging, superoxide DHE fluorescence; stronger effect = lower value | superoxide response (% of plate), % at 10 µM | hit rate 1% among 850 | AID 434994, 2010;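 active means superoxide signal below 65% of the plate average of sample wells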;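 further: cells aged with compound for 7 days at 30 degrees C before staining; 100% equals mean DHE fluorescence of all compound wells on the plate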
DHE counter = DHE quenching or ROS scavenging interference in aged yeast, artefact control for yeast caloric restriction mimetic project, S. cerevisiae BY4741, flow cytometry | shares compounds with Yeast superoxide | DHE fluorescence; stronger effect = lower value | fluorescence response, % at 10 µM | 850 tested, under 10 active | AID 435000, 2010;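 active means fluorescence response below 15%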;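 further: percent of the mean fluorescence averaged over all compound wells on the plate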
* marks the source's active call; other numbers are inactive results; . = no result given.

SMILES	MOR-DOR ag	MOR-DOR inv ag	HTR5A inv ag	HTR5A ag	Yeast superoxide	PvdQ inh	CR mimetic CP	DHE counter
CN(Cc1ccccc1)C(=O)COC(=O)COc1ccc(C#N)cc1	0	0	3	-1	.	-6	.	.
CSc1ccc(/C=C(\C#N)C(=O)NC2CCCCC2)cc1	-2	9	16	-6	60*	1	102	91
O=C(Cc1cccs1)NCc1ccc(Cl)cc1Cl	-3	14	-13	4	98	5	.	.
CC1Oc2ccccc2N(CC(=O)c2ccccc2)C1=O (stereo unspecified)	-3	16	-29	0	60*	-7	111	93
O=C(CC(Cc1ccccc1)C(=O)O)Nc1ccccc1 (stereo unspecified)	-4	18	-1	0	50*	-10	94	92
CCCn1c(=O)c(C(=O)NNC(=O)c2ccc(Cl)cc2Cl)c(O)c2ccccc21	-2	9	-11	3	60*	-17	107	105
O=C(CN1CCN(c2ccccn2)CC1)Nc1cc(C(F)(F)F)ccc1Cl	6	-32	18	-7	97	-23	107	133
O=C(COC(=O)c1cccs1)Nc1ccc(F)c(F)c1	-2	7	-24	10	102	-4	.	.
CC1CCCN(S(=O)(=O)c2ccc(C(=O)Nc3nnc(C4CC4)o3)cc2)C1 (stereo unspecified)	-3	18	-17	5	65*	-18	93	100
CC(=O)N1CCc2cc(S(=O)(=O)NC(C(=O)NC(C)c3ccccc3)C(C)C)ccc21 (stereo unspecified)	-3	18	-13	-2	101	-10	.	.
CCC(C)(C)c1ccc(OCCCC[n+]2ccc(C)cc2)c(C(C)(C)CC)c1	.	.	.	.	61*	.	100	96
Cc1ccc(-c2nnc(Nc3ccc(C(=O)N(C)C)cc3)c3ccccc23)cc1S(=O)(=O)NCC1CCCO1 (stereo unspecified)	-2	10	10	4	97	-12	115	115
COc1cc(C)c(S(=O)(=O)N2CCCC2)cc1C	2	-10	15	-6	59*	-18	80	92
CCSc1nnc(-c2ccncc2)o1	-2	10	-12	2	99	-6	.	.
COC(=O)[C@H](Cc1ccccc1)NC(=O)[C@@H](N)CC(=O)OCc1ccccc1	-2	9	2	4	65*	-9	94	101
CC1(C)Cc2ccccc2C2=NNC(=O)C2=N1	7	-40	16	-6	56*	18	89	87
Cc1ccc(-c2nnc(Nc3ccc(CC(N)=O)cc3)c3ccccc23)cc1S(N)(=O)=O	-3	16	-1	0	84	-3	99	97
COC(=O)[C@]1(C)N[C@H](CN(C)C(=O)Nc2ccc(Cl)cc2)[C@@H]2C(=O)N(C)C(=O)[C@@H]21	-2	11	-11	3	100	-21	.	.
CN(Cc1ccccc1)C(=O)CCC1CCN(S(C)(=O)=O)CC1	-1	5	12	-3	65*	-10	127	110
COc1nc(N(C)C)nc(N(C#N)CCOC(C)=O)n1	0	3	-7	2	64*	-16	113	104
Cc1cccc(C(=O)NCCC(=O)Nc2ccc(C#N)cc2)c1	1	-6	7	-3	90	5	.	.
Cc1ccc(N/N=C2/CCCNC2=O)cc1	-4	16	-14	0	106	3	.	.
CCN(C(=O)CSc1ncccc1C(=O)OC(C)C)c1cccc(C)c1	-1	5	-13	11*	63*	-13	112	101
CC(Oc1ccc2c(-c3ccccc3)cc(=O)oc2c1)C(=O)NCC(O)c1ccccc1 (stereo unspecified)	-2	8	16	2	107	-7	.	.
O=C(CN1CCN(c2ccccn2)CC1)Nc1cccc(Br)c1	-2	10	8	-2	102	-2	92	102
SMILES	MOR-DOR ag	MOR-DOR inv ag	HTR5A inv ag	HTR5A ag	Yeast superoxide	PvdQ inh	CR mimetic CP	DHE counter
CCN(CC(=O)Nc1ccccc1C(F)(F)F)C(=O)c1oc2c(Cl)cccc2c1C	0	0	5	-2	110	-9	.	.
NS(=O)(=O)c1ccc(NS(=O)(=O)c2ccc(Br)cc2)cc1	-1	7	-23	9	91	-3	102	90
COc1ccccc1N1CCN(C(=O)c2ccc(-c3ccccc3)cc2)CC1	-2	9	-19	5	82	-4	.	.
CCOc1ccccc1NC(=O)COC(=O)CC(C)(C)CC1=NS(=O)(=O)c2ccccc2N1	-2	8	-19	5	58*	-1	106	110
O=C(NN1CC(C(=O)OCc2ccc(Br)cc2)CC1=O)c1ccccc1 (stereo unspecified)	4	-15	-4	1	102	-18	.	.
Cc1ccc(-c2nnc(Nc3ccc(O)cc3)c3ccccc23)cc1S(=O)(=O)NCCO	-2	12	22	-2	106	-12	124	116
CCCCCN(C(=O)CCC(=O)OCc1ccccc1Cl)c1c(N)n(CCCC)c(=O)[nH]c1=O	-1	9	20	-6	60*	9	105	97
Cc1cc(-c2nnc(SCC(=O)Nc3ccccc3)n2C)no1	-2	12	-9	-2	58*	-12	104	115
COC(=O)CSc1nnc(-c2ccc(OC)c(OC)c2)o1	-1	6	5	1	95	-10	113	102
COc1ccc(C(=O)OCC(=O)N(C)C2CCS(=O)(=O)C2)cc1S(=O)(=O)N(C)Cc1ccccc1 (stereo unspecified)	-4	19	12	-4	117	9	.	.
Cc1ccc(CN(CC(=O)NCCc2ccccc2)C(=O)CCCC(=O)Nc2cc(C)on2)cc1	-4	19	0	0	64*	0	108	91
CCOc1ccc(NC(=O)N(Cc2ccc(C)cc2)Cc2ccccn2)cc1	-3	15	-4	1	101	-14	.	.
O=[N+]([O-])c1ccc(N2CCN(CCO)CC2)cc1Sc1ccccn1	0	4	21	-2	90	-7	.	.
COC(=O)c1ccc(Nc2nnc(-c3ccc(C)c(S(=O)(=O)NCC4CCCO4)c3)c3ccccc23)cc1 (stereo unspecified)	-3	17	12	-5	95	19	87	92
COc1ccc(/C(C#N)=C/c2ccccn2)cc1	-1	3	2	0	58*	53*	122	109
Cc1ccc(C)c(C(=O)COC(=O)CNS(=O)(=O)c2ccccc2)c1	0	-1	0	0	104	-8	.	.
CCOc1cc(S(=O)(=O)N2CCCC2)c(C)cc1C	-1	8	2	-1	99	4	104	104
CC(=O)Nc1ccc(S(=O)(=O)N(C)CC(=O)OCC(=O)NCc2ccco2)cc1	-1	9	-8	4	96	0	.	.
